Experimental data from ChEMBL document CHEMBL3988442, “University of Dundee, Small-Polar-MMV Screening Library” (2021).
Hit rate of the full screen: of about 67,000 compounds, about 300 (0.45%) showed an effect of 50% or more. The sample as a whole holds a higher share of strong results than the screen did.

Target: Polyketide synthase Pks13 (Mycobacterium tuberculosis (strain ATCC 25618 / H37Rv)) (UniProt I6X8D2)
Assay: Mycobacterium tuberculosis Polyketide synthase 13 Thioesterase (PKS13)
Type: functional
Design: scale not given: in the data most compounds retested in dose-response had high values
Details: 30 µM

Sequence of Polyketide synthase Pks13 (Mycobacterium tuberculosis (strain ATCC 25618 / H37Rv)) (I6X8D2 whole entry): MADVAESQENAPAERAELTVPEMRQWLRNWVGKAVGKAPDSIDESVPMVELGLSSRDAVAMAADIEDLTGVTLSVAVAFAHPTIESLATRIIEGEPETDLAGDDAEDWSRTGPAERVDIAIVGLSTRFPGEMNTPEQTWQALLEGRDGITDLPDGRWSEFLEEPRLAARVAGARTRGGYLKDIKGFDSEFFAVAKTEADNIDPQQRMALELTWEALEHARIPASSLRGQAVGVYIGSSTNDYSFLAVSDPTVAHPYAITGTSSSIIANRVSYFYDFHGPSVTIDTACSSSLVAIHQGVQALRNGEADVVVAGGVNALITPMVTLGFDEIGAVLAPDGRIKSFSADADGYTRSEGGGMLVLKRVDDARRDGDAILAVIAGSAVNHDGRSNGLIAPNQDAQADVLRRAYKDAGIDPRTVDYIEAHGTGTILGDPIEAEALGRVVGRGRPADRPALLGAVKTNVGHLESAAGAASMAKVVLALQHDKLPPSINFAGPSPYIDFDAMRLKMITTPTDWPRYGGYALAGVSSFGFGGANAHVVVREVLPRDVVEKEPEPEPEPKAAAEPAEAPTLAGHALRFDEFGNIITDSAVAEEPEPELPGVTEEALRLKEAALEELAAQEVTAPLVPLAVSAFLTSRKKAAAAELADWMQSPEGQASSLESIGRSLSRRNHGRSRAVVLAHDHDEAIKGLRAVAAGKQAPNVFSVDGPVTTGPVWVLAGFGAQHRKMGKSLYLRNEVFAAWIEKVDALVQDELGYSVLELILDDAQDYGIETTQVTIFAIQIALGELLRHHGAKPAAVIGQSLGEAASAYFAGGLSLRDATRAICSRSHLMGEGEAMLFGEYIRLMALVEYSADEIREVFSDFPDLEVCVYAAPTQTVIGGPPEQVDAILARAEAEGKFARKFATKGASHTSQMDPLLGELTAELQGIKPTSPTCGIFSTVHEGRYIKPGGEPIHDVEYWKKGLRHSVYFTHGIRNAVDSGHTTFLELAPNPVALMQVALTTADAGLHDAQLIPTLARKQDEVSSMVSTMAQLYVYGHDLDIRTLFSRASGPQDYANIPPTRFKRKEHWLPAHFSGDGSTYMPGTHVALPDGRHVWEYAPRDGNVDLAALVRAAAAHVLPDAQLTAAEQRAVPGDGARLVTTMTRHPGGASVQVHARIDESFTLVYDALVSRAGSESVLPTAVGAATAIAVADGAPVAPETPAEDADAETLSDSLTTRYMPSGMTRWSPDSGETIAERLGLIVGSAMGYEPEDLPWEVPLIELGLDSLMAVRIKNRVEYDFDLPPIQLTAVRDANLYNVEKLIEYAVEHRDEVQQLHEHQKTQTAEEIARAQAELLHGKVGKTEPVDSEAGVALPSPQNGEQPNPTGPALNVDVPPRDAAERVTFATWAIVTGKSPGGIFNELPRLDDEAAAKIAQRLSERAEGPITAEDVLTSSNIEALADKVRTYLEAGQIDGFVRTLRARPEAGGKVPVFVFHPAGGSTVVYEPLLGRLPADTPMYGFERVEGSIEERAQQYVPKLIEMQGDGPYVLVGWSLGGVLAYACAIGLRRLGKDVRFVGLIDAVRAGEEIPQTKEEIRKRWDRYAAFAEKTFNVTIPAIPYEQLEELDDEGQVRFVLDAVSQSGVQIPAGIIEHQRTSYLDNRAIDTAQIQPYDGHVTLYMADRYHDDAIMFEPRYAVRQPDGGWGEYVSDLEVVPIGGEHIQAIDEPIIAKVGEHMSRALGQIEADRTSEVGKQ

SMILES | Percent Effect [%]
Cc1oc(C(C)C)cc1C(=O)N1C[C@H]2CC[C@@H]1CN(C(=O)N(C)C)C2 | -5.27
CCCn1c(N2CCCC(C)C2)nc2c(C)nn(C)c2c1=O (stereo not given) | 3.25
CCOc1ccc2nc(CN3CCC(CN)C3)ccc2c1 (stereo not given) | -11.4
CC(C)c1cc(N2CC[C@H](F)C2)n2nccc2n1 | -11.1
O=C1CC[C@H]2[C@H](CCN2c2ccccn2)N1CC1CCOCC1 | -8.5
CC(=O)N1CCCc2sc(C(=O)Nc3ccc(C)nc3)nc21 | -22.2
CCOc1c(Cl)cccc1NS(=O)(=O)c1cc(C)c(C(=O)O)s1 | -18.8
CCCN1CCN(Cc2cccc(OC(C)C)c2)[C@H]2CS(=O)(=O)C[C@H]21 | -8.54
CN1CCS(=O)(=O)[C@@H]2CCN(C(=O)CC(C)(C)C)CC[C@@H]21 | -26
COCCN1CCc2cc(C(=O)NC(C)C)c(NCC3CC3)nc2CC1 | 45.7
CC(C)(C)OCCN1CCCC1c1nc(Cc2ccc(F)cc2)no1 (stereo not given) | 74.9
COCCN1C[C@@H]2CN(Cc3ccoc3)CCC[C@]2(C(=O)O)C1 | -27.8
CN(Cc1noc(C(C)(C)C)n1)Cc1ccccc1N1CCCCC1 | 1.5
CC(C)=CCN1C[C@H]2CC[C@@H]1CN(C(=O)c1c[nH]c(=O)c(Cl)c1)C2 | -3.37
Cc1noc([C@H]2COC[C@H]3CN(C(=O)Cc4ccsc4)C[C@H]32)n1 | -1.57
Cc1cnc(N2CCCC(O)C2)nc1-c1ccnn1C (stereo not given) | 5.81
CC(C)CN1C(=O)CO[C@@H]2CN(C(=O)N3CCOCC3)C[C@H]21 | -27.7
CCn1ncc2c1C(COCC1CC1)CN(C(=O)c1cccs1)C2 (stereo not given) | -31.9
N#Cc1ccc(C(=O)O)nc1/C=C/c1cccc(F)c1 | -26.4
CC(=O)NCCNC(=O)c1sc(-c2ccc(C)cc2C)nc1C | -6.1
Cc1cnn(CC2CCCN2Cc2cc(=O)n3cc(C)ccc3n2)c1 (stereo not given) | 99.9
CCc1nnc(Nc2cccc(C3CCN(C(C)=O)CC3)n2)s1 | 86.9
COc1ccccc1N1CCC(CNCc2ccc(C#N)cc2)C1 (stereo not given) | -12.2
Cc1ccnc(NC(=O)c2ccc(Cl)o2)c1 | -6.1
COc1ccc(-c2ccnc3nc(N4CCCC4)[nH]c(=O)c23)cc1OC | -15.2
Cc1cnn(CC(C)NCC(=O)NCCOc2ccccc2)c1 (stereo not given) | 95.2
Cn1c(Cn2ncc(N3CCCCC3)cc2=O)nc2ccccc21 | 91
CN(C)C(=O)N[C@@H]1CN(C2CCOCC2)[C@@H]2CCCO[C@@H]21 | -25.3
Cc1nc(C)n(C2CCCN(C(=O)c3nc(C)n4ccccc34)C2)n1 (stereo not given) | 93.6
CCC1(CC)Cc2ccccc2-c2nc(NCCO)[nH]c(=O)c21 | -180
